Compound activity (PubChem BioAssay)
BRCA1 expr act – increases BRCA1 expression; MCF7-BRCA1-FFLuc reporter, luminescence, 48 h; response scale: scaled: vehicle 0%, 10 µM genistein 100%; Potency, µM (doses to about 46.1 µM), inactives show at the highest dose activation, usual class: activators; actives 1.1% (n = 380,000); further: nearly all actives have a fitted effect of over 80% in size
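Luminescence from a BRCA1-driven firefly luciferase in MCF7 cells was read after 48 h compound exposure at 37 C. Data normalized against DMSO and a 10microM genistein activation control, then curve-fitted across the titration.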
PLK1 PBD block – inhibitors of human PLK1 polo-box domain binding | P53350 | Plk1 PBD binding of FITC phosphopeptide, fluorescence polarization | Potency, µM, for inactives: max response, negative = inhibition, actives largely listed as inhibitors | actives 2.8% (n = 360,000); further: series mostly up to about 57 µM; on the % scale 0 is the no-effect control and ±100 the full control effect; nearly all actives have a fitted effect of over 65% in size
Target sequence (P53350 whole entry, looked up, the tested form may be a part): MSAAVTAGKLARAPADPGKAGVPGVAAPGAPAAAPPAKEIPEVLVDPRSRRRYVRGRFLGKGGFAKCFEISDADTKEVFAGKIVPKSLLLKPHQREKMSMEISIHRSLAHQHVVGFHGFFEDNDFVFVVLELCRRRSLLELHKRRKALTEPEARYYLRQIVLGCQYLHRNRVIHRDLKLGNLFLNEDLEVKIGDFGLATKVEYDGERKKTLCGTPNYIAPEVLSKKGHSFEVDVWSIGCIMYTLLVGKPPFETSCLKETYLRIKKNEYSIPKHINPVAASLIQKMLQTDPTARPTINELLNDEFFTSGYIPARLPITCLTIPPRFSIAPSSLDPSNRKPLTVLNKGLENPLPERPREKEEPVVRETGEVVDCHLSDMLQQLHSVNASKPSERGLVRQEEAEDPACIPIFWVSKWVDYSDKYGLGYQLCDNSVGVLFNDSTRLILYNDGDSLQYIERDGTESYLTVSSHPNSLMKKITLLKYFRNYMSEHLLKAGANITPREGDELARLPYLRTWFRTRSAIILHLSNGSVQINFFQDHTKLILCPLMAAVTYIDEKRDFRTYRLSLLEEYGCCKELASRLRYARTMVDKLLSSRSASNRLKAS
Tb PFK block – inhibitors of T. brucei phosphofructokinase. O15648. T. brucei PFK, ADP-Glo luminescence. Potency, µM (titrated, usually from 57.5 µM), for the others: at the top dose activity, negative = inhibition, actives largely listed as inhibitors. actives 0.17% (n = 330,000);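 further: 0% = uninhibited 1x PFK enzyme wells and -100% = no-enzyme wells; nearly all actives have a fitted effect of over 60% in size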
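ADP-Glo luminescence quantified ADP after 45 min at room temperature, with 1.25 nM T. brucei PFK, 0.1 mM ATP and 0.5 mM fructose-6-phosphate in pH 8.0 TEA buffer. qHTS titrations up to 57 µM; curves classified by quality.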
VDR inhibitor – inhibitors of human vitamin D receptor. Potency, µM, without a hit: max response, negative = inhibition, actives largely listed as inhibitors. VDR-SRC2-3 peptide fluorescence polarization, 2 h. AID 504847. actives 0.93% (n = 400,000); further: on the % scale 0 is the no-effect control and ±100 the full control effect
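Fluorescence polarization assay measuring small-molecule disruption of VDR binding to the coregulator peptide SRC2-3. Compounds were pin-transferred (23 nl) into the reagent mix and incubated 2 h at room temperature before reading.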
The depositor's hits bear a star. Most compounds without a hit are left out; they make up all but 3.9% or so of the library. The call rests on the fitted dose curve; in most records, active means well fitted curve in the direction sought with a large enough effect; inconclusive means small, poorly fitted or top-dose-only effect, or another doubt; inactive means no such curve, though single readings can be large; an effect the other way counts as inactive or inconclusive. Potency means the concentration at half of the fitted maximal effect.

What do the screens show for `CCOCCCNc1nc2ccccc2[nH]1`?
BRCA1 expr act: 31%; PLK1 PBD block: -5%; Tb PFK block: -12%; VDR inhibitor: 8%

What do the screens show for `Cc1ccc(S(=O)(=O)NCC2CCC(C(=O)NCc3ccc(F)cc3)CC2)cc1` (centres undefined)?
VDR inhibitor: 18%

Results for O=C1C2C3C=CC(CNS(=O)(=O)c4ccccc4[N+](=O)[O-])(O3)C2C(=O)N1c1ccccc1 (centres undefined) ?
BRCA1 expr act: -32%; PLK1 PBD block: 67µM*; Tb PFK block: 1%; VDR inhibitor: -13%

What do the screens show for `CCC(=O)OCC(=O)Nc1cc(C)c(C)cc1[N+](=O)[O-]`?
BRCA1 expr act: 13%; PLK1 PBD block: 24µM*; Tb PFK block: -1%; VDR inhibitor: -8%

What do the screens show for `CCOC(=O)c1cc(-c2ccccc2)sc1NC(=O)C(C)C`?
BRCA1 expr act: -28%; PLK1 PBD block: 30µM*; Tb PFK block: -13%; VDR inhibitor: inconclusive

How did CCOc1ccc(CCNC(=O)c2nnc(Cc3cc(OC)c(OC)c(OC)c3)o2)cc1OCC do in these assays?
VDR inhibitor: 0%

How did O=C(COc1cccc2ccccc12)Nc1ccc(Cl)cc1C(=O)O do in these assays?
BRCA1 expr act: -22%; PLK1 PBD block: 27µM*; Tb PFK block: 3%; VDR inhibitor: inconclusive

What do the screens show for `S=c1[nH]cnc2sc(-c3ccccc3)cc12`?
BRCA1 expr act: 11µM*; PLK1 PBD block: inconclusive; Tb PFK block: -5%; VDR inhibitor: 7%

How did COc1ccc(C)cc1S(=O)(=O)Nc1cccc(-c2ccc(N3CCCCCC3)nn2)c1 do in these assays?
BRCA1 expr act: 17%; PLK1 PBD block: 17µM*; Tb PFK block: -1%; VDR inhibitor: inconclusive

How did Nc1ccc(O)c(-c2nc3ccccc3s2)c1 do in these assays?
BRCA1 expr act: 38%; PLK1 PBD block: -29%; Tb PFK block: 3%; VDR inhibitor: -19%

Results for C=CCOc1c(Br)cc(/C=C2\SC(=Nc3ccccc3)NC2=O)cc1OC ?
BRCA1 expr act: -14%; PLK1 PBD block: -4%; Tb PFK block: 2%; VDR inhibitor: -2%

What do the screens show for `CN(C)C(=S)Nc1nc2ccccc2s1`?
BRCA1 expr act: 3.5µM*; PLK1 PBD block: 11µM*; Tb PFK block: inconclusive; VDR inhibitor: inconclusive

How did COc1ccc(NC(=O)CSc2nnc(C3CC3)n2C)cc1 do in these assays?
BRCA1 expr act: 0%; PLK1 PBD block: 24µM*; Tb PFK block: -5%; VDR inhibitor: 28µM*

How did O=C(NNC(=S)Nc1ccccc1)c1cccc(Br)c1 do in these assays?
BRCA1 expr act: 32%; PLK1 PBD block: inconclusive; Tb PFK block: 1%; VDR inhibitor: 5%

How did CN(C)C(=O)c1ccc(-c2nc(-n3ccnc3)c3ccccc3n2)cc1 do in these assays?
VDR inhibitor: -19%

How did O=[N+]([O-])c1ccc(Sc2cccc3cccnc23)c([N+](=O)[O-])c1 do in these assays?
BRCA1 expr act: -66%; PLK1 PBD block: 6.7µM*; Tb PFK block: -5%; VDR inhibitor: inconclusive

What do the screens show for `O=c1[nH][nH]c2cc([N+](=O)[O-])ccc12`?
BRCA1 expr act: -11%; PLK1 PBD block: -12%; VDR inhibitor: -9%

Results for O=C(Nc1ccc2nc(-c3ccc(Br)o3)[nH]c2c1)c1ccco1 ?
BRCA1 expr act: 6.3µM*; PLK1 PBD block: -11%; Tb PFK block: 1%; VDR inhibitor: 21%

Results for CCOC(=O)c1c(C)c(C(=O)NCc2ccc(Cl)cc2)c(C)n1C ?
BRCA1 expr act: 4%; VDR inhibitor: 8%

What do the screens show for `CO[C@@H]1CN(C)C(=O)c2cc(NC(=O)NC3CCCCC3)ccc2OC[C@@H](C)N(CCc2ccccc2)C[C@@H]1C`?
PLK1 PBD block: -4%

How did COc1ccc(NC(=O)Nc2ccc3nc([C@@H]4O[C@H](CO)[C@@H](O)[C@H](O)[C@H]4O)[nH]c3c2)cc1OC1CCCC1 do in these assays?
BRCA1 expr act: 19%; PLK1 PBD block: -7%

Results for Cn1nccc1-c1ccc(C(=O)NCc2ccco2)c2occc12 ?
BRCA1 expr act: 88%; PLK1 PBD block: -26%

What do the screens show for `Cn1cccc1/C=N/NC(=O)c1ccccn1`?
BRCA1 expr act: 10µM*; PLK1 PBD block: 24µM*; Tb PFK block: -8%; VDR inhibitor: inconclusive

What do the screens show for `COc1ccc(-c2ccc3c(c2)[C@@H]2C[C@H](N(C)C(=O)C(C)(C)C)[C@H]([C@H](C)O)C(=O)N2CC3)cc1`?
BRCA1 expr act: -13%; PLK1 PBD block: -10%; VDR inhibitor: -5%
